From PubChem BioAssay (NCI)
About 83,000 compounds went through this panel and 20% of them were active in at least one assay; those are over-represented in the sample as a whole.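 Assay: single dose, 48 h. Readout: percent growth (0 = no net growth; negative = cell death). Active: <10.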 Values without a mark were called inactive. The source made the active and inactive calls.

Columns and labels:
Assay in all cases: NCI-60 one-dose screen, 48 h (100 = growth as untreated, 0 = no growth, -100 = all killed)
Conditions in all cases: 10 µM unless noted
SR leukemia = test system: SR leukemia
RPMI-8226 leukemia = test system: RPMI-8226 leukemia
OVCAR-8 ovarian = test system: OVCAR-8 ovarian
OVCAR-5 ovarian = test system: OVCAR-5 ovarian
OVCAR-4 ovarian = test system: OVCAR-4 ovarian
SK-OV-3 ovarian = test system: SK-OV-3 ovarian
IGROV1 ovarian = test system: IGROV1 ovarian
OVCAR-3 ovarian = test system: OVCAR-3 ovarian
HS 578T breast = test system: HS 578T breast
NCI/ADR-RES ovarian = test system: NCI/ADR-RES ovarian
T-47D breast = test system: T-47D breast
BT-549 breast = test system: BT-549 breast
MDA-MB-435 melanoma = test system: MDA-MB-435 melanoma
SW-620 colon = test system: SW-620 colon
MCF7 breast = test system: MCF7 breast
HCT-116 colon = test system: HCT-116 colon
HCC-2998 colon = test system: HCC-2998 colon
KM12 colon = test system: KM12 colon

| Compound | growth (SR leukemia) | growth (RPMI-8226 leukemia) | growth (OVCAR-8 ovarian) | growth (OVCAR-5 ovarian) | growth (OVCAR-4 ovarian) | growth (SK-OV-3 ovarian) | growth (IGROV1 ovarian) | growth (OVCAR-3 ovarian) | growth (HS 578T breast) | growth (NCI/ADR-RES ovarian) | growth (T-47D breast) | growth (BT-549 breast) | growth (MDA-MB-435 melanoma) | growth (SW-620 colon) | growth (MCF7 breast) | growth (HCT-116 colon) | growth (HCC-2998 colon) | growth (KM12 colon) |
| --- | --- | --- | --- | --- | --- | --- | --- | --- | --- | --- | --- | --- | --- | --- | --- | --- | --- | --- |
| N=c1c2c(=N)n3c(nc2nc2n1-c1ccccc1Sc1ccccc1-2)sc1cc(Cl)ccc13 | 25.9% | 14.5% | 26.5% | 92.2% | 8.65% (active) | 49.6% | 38.7% | 7.88% (active) | 32% | 30.1% | 6.16% (active) | 42.2% | 21.1% | 32.4% | -2.03% (active) | 10.7% | -18.6% (active) | – |
| CN1CCN(CCCOc2ccc3ncnc(Nc4ccc(Oc5cccc(F)c5)c(Cl)c4)c3c2)CC1 | 1.08% (active) | -30.1% (active) | 31.6% | 25.4% | 3.58% (active) | 8.4% (active) | -5.39% (active) | 0.254% (active) | 42.3% | 41.9% | 20.8% | 90.4% | -84.8% (active) | -71.9% (active) | 3.01% (active) | -63.6% (active) | – | – |
| CCOC(=O)n1cc(-c2nonc2-c2cn(C)c3ccccc23)c2ccccc21 | 19.7% | 38.9% | 51.6% | 55.6% | 59.9% | 45% | 46.8% | 25.1% | 29.3% | 15.2% | 40.6% | 55.3% | -8% (active) | 18.8% | 21.6% | 22.3% | – | – |
| CCCCCCCCCCCCCCCCOC(=O)c1c(C)[nH]c(/C=C2\N=C(c3ccc[nH]3)C=C2OC)c1C | 68.2% | -2.3% (active) | 15.3% | 78.4% | 72.2% | 70.4% | 35.6% | 47.6% | 65.9% | 26.6% | 31.2% | 55.1% | 15.7% | 10.9% | 8.67% (active) | -0.291% (active) | 24.3% | – |
| CNC(=O)c1c(NC(=O)c2ccc(C(C)(C)C)cc2)sc2c(CN(C)C)c(O)ccc12 | 3.65% (active) | -28.1% (active) | 23.7% | -30.9% (active) | 67.5% | 34.1% | 20.3% | 32.7% | 54.7% | 11.4% | -3.98% (active) | 71.9% | -85% (active) | -85.8% (active) | -43.2% (active) | -88.4% (active) | -83.6% (active) | – |
| Cc1c2cnccc2c(C)c2c1c1cc(C3OCCCO3)ccc1n2C | 4.22% (active) | -21.6% (active) | 6.68% (active) | -3.71% (active) | -2.47% (active) | -6.97% (active) | 2% (active) | 0.203% (active) | -3.27% (active) | -9.92% (active) | -4.56% (active) | -37% (active) | -28.1% (active) | 4.71% (active) | 0.909% (active) | 1.45% (active) | -15.1% (active) | – |
| Cc1cc(C)cc(Nc2ccc([N+](=O)[O-])c(NCCN3CCOCC3)n2)c1 | 17% | 11.5% | 20% | 52.9% | 52.6% | 50.3% | 23.5% | 2.95% (active) | 21.6% | 18.1% | 56.3% | 9.31% (active) | -30.1% (active) | 31% | 13.2% | 5.31% (active) | 9% (active) | 15.4% |
| N#Cc1c(NC(=O)c2cccs2)[n+]([O-])c2ccc(Cl)cc2[n+]1[O-] | 109% | 104% | 108% | 114% | 94.8% | 94% | -19.9% (active) | 81.5% | 56.9% | 99.2% | 91.4% | 113% | 89.2% | 85.3% | 101% | 79.8% | 111% | – |
| CCC(C)Nc1ccc(NC(C)CC)cc1 (stereo not drawn) | 76.1% | 65.8% | 89.2% | 103% | 84.1% | 98.4% | 65.4% | 28.6% | 110% | 94.5% | 79.7% | 85.4% | 95.3% | 106% | 47.2% | 28.2% | 80.2% | 112% |
